MITF primary: blocks human microphthalmia-associated transcription factor; O75030; AlphaScreen MITF homodimerization, bead proximity signal; inhibition, % at 2.6 µM; hit rate 0.91% among 650,000; AID 1259374; in the data active = inhibition above about 50%;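 note: 0% = vehicle wells with protein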
Target sequence (O75030 whole entry, looked up): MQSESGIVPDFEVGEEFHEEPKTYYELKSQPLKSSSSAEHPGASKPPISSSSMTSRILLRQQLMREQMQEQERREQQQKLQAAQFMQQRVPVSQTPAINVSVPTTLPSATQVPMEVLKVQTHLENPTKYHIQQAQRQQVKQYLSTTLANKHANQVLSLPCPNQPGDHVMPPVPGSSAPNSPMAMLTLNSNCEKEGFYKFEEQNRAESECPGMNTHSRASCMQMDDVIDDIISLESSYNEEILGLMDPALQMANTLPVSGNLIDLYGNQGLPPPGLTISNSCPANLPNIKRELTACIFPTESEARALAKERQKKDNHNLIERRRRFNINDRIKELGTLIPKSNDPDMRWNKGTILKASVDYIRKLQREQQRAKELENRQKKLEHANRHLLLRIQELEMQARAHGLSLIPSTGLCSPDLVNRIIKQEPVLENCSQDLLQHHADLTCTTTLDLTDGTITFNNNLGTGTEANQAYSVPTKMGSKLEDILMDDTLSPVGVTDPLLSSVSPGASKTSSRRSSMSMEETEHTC
FBW7 activator: human FBW7 E3 ligase activation, primary screen; Q969H0; AlphaScreen FBW7–phospho-cyclin E peptide binding, activator screen; normalized activity (activation), % at 26.1 µM; hit rate 0.13% among 650,000; in the data active = normalized activity above about 1.9%;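 note: purified mutant Fbw7 with reduced substrate affinity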
TEAD-YAP inh: TEAD-YAP interaction inhibition. HEK-TIYL cells, TEAD-Gal4/YAP UAS-luciferase luminescence. inhibition, % at 9.12 µM. hit rate 1.4% among 640,000; in the data active = inhibition above about 32%;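 note: 0% = median of test compound wells and 100% = reference inhibitor wells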
GPR151 ag: activates the human receptor GPR151 | Q8TDV0 | PathHunter beta-arrestin GPR151 cells, luminescence | activation, % at 11.2 µM | hit rate 1% among 650,000 | AID 1508602; in the data active = activation above about 4.9%;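 note: 0% = median of compound wells and 100% = cells with positive control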
* hit, by the source's call. Only some compounds are listed: those with a hit (about 3.5% of all), similar ones and a draw of the others.

How did O=C(O)C1Nc2c(C(=O)N3CCCC3)cccc2C2C=CCC12 (stereo not drawn) do in these assays?
MITF primary: 80*; FBW7 activator: -1; TEAD-YAP inh: 10; GPR151 ag: 0

What do the screens show for `COc1ccc(CNc2ccc3ncc(-c4cccc(CO)c4)n3n2)cc1`?
MITF primary: -22; FBW7 activator: 0; TEAD-YAP inh: 33*; GPR151 ag: -1

Results for O=C(Nc1nnc(-c2ccccc2)o1)c1ccc2c(c1)S(=O)(=O)c1ccccc1C2=O ?
MITF primary: 1; FBW7 activator: 0; TEAD-YAP inh: 6; GPR151 ag: -1

How did COc1cccc2c(=O)cc(C)n(CC(=O)Nc3ccccc3)c12 do in these assays?
MITF primary: 14; FBW7 activator: 0; TEAD-YAP inh: -1; GPR151 ag: -1

What do the screens show for `CCSc1nc(-c2ccccc2)c(NC(=O)c2ccco2)s1`?
MITF primary: 11; FBW7 activator: 1.9*; TEAD-YAP inh: -10; GPR151 ag: 0

Results for OC1CCC(Nc2nccn3c(-c4ccc5c(c4)OCO5)cnc23)CC1 (stereo not drawn) ?
MITF primary: 15; FBW7 activator: 1.9*; TEAD-YAP inh: -15; GPR151 ag: -1

What do the screens show for `COC(=O)C1=C(C)NC2=C(C(=O)CC(c3ccc(OC)cc3)C2)C1c1cccc(Cl)c1Cl` (stereo not drawn)?
MITF primary: 13; FBW7 activator: 1; TEAD-YAP inh: 18; GPR151 ag: 1

How did CCOC(=O)Cn1cc(/C=C2/C(=O)N(c3cccc(C(=O)O)c3)N=C2C)c2ccccc21 do in these assays?
MITF primary: 51*; FBW7 activator: 0; TEAD-YAP inh: -3; GPR151 ag: 1

What do the screens show for `O=C(NCCOc1ccccc1)c1ccccc1I`?
MITF primary: -2; FBW7 activator: 0; TEAD-YAP inh: -34; GPR151 ag: 1

Results for CC(C)(C)c1ccc(OCCCN2C(=O)C(=O)c3ccccc32)cc1 ?
MITF primary: 12; FBW7 activator: 0; TEAD-YAP inh: 6; GPR151 ag: -1

Results for CCN(CC)CCn1nc2c3c(cccc3c1=O)-c1ccccc1-2 ?
MITF primary: 9; FBW7 activator: 0; TEAD-YAP inh: 81*; GPR151 ag: 2

Results for CCC(=O)Nc1cccc(C(=O)Nc2ccccc2C(=O)O)c1 ?
MITF primary: 12; FBW7 activator: 0; TEAD-YAP inh: 3; GPR151 ag: 0

What do the screens show for `Cc1ccc(C(=O)N/C(=C/c2cccc([N+](=O)[O-])c2)C(=O)NCCc2ccccc2)cc1`?
MITF primary: -6; FBW7 activator: 0; TEAD-YAP inh: 0; GPR151 ag: -1

Results for CN(C)c1ccc(C2OCC3(CO2)COC(c2ccc(N(C)C)cc2)OC3)cc1 (stereo not drawn) ?
MITF primary: 4; FBW7 activator: 0; TEAD-YAP inh: -4; GPR151 ag: 1

How did CCN(CC)c1ccc2cc(Cl)c(=O)oc2c1 do in these assays?
MITF primary: -27; FBW7 activator: 1; TEAD-YAP inh: -14; GPR151 ag: 0

How did c1cncc(CNc2nc(Nc3ccncc3)nc3c2ncn3-c2ccsc2)c1 do in these assays?
MITF primary: 12; FBW7 activator: 0; TEAD-YAP inh: 12; GPR151 ag: 4

Results for Cc1cc(NC(=O)Nc2ccccc2)ccc1N1CCCCC1=O ?
MITF primary: -7; FBW7 activator: 0; TEAD-YAP inh: 37*; GPR151 ag: -10

How did CC(C)NC(=O)COC(=O)CNC(=O)c1ccc(Cl)cc1 do in these assays?
MITF primary: -9; FBW7 activator: 0; TEAD-YAP inh: 8; GPR151 ag: 2

Results for O=C(N/N=C/c1cccc2ccccc12)c1n[nH]c2c1CCC2 ?
MITF primary: 15; FBW7 activator: 0; TEAD-YAP inh: 47*; GPR151 ag: -1

Results for Cc1ccccc1OCc1nc(N(C)CCN(C)C)c2cc(-c3cn[nH]c3)ccc2n1 ?
MITF primary: 13; FBW7 activator: 0; TEAD-YAP inh: 22; GPR151 ag: 0

What do the screens show for `COc1ccc(-c2cc(Nc3cc(OC)c(OC)c(OC)c3)nc(N)n2)cc1`?
MITF primary: -17; FBW7 activator: 0; TEAD-YAP inh: 41*; GPR151 ag: 2

What do the screens show for `Cc1cc(OCC(=O)Nc2ccc3oc(-c4cccnc4)nc3c2)cc(C)c1Cl`?
MITF primary: -5; FBW7 activator: 0; TEAD-YAP inh: -12; GPR151 ag: -1

Results for COc1cccc(/C=N/NC(=O)c2nnn(-c3nonc3N)c2C)c1O ?
MITF primary: 5; FBW7 activator: 0; TEAD-YAP inh: 75*; GPR151 ag: 1

Results for Oc1ccc(Br)cc1/C=N/NC(=S)Nc1cccnc1 ?
MITF primary: 57*; FBW7 activator: -1; TEAD-YAP inh: 12; GPR151 ag: 0

What do the screens show for `CCCC(=O)Nc1sc2c(c1C(N)=O)CCN(C(=O)OCC)C2`?
MITF primary: 1; FBW7 activator: 0; TEAD-YAP inh: 51*; GPR151 ag: -1

High-throughput results as filed in PubChem.
